FEN1 inh-1: blocks human flap endonuclease 1. AID 588795. P39748. Recombinant FEN1 flap cleavage, fluorescence, 15 min. hit rate 0.35% among 390,000. Potency, µM (series often up to 114 µM), without a hit: top-dose activity change, negative = inhibition, most hits filed as inhibitors; also: % is scaled to controls: 0 for no effect and ±100 for the full control effect; nearly all actives have a fitted effect of over 65% in size
Target sequence (P39748 whole entry, looked up): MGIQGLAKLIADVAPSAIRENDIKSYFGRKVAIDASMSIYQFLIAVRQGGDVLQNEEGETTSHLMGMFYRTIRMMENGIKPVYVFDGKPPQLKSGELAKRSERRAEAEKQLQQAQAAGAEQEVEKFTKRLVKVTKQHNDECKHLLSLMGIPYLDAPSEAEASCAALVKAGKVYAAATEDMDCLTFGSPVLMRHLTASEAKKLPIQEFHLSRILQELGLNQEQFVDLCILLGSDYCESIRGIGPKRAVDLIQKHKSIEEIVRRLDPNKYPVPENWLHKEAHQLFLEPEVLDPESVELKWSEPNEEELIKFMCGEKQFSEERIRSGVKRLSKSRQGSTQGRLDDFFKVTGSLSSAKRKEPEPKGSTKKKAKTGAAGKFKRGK
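Reaction started by adding substrate (50 nM final) to 10 nM enzyme after 15 min room-temperature compound preincubation. Reads at 0 and 15 min, with data normalized and fitted to a four-parameter Hill equation.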
Pol eta inh: DNA polymerase eta (human) inhibition. AID 588591. hit rate 1.2% among 390,000. Potency, µM (top dose mostly 114 µM), without a hit: top-dose activity change, negative = inhibition, most hits filed as inhibitors. Q9Y253. recombinant Pol eta, fluorescent DNA replication assay; also: % is scaled to controls: 0 for no effect and ±100 for the full control effect
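Fluorescent replication assay: 50 nM final substrate added after a 15 min room-temperature compound preincubation with 10 nM enzyme. Signal taken at 0 min and again at 10 min.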
WRN helicase inh: inhibitors of human WRN helicase; Q14191; WRN helicase unwinding, fluorescent forked duplex, kinetic; Potency, µM (series often up to 114 µM), for the others: at the top dose activity change, negative = inhibition, most hits filed as inhibitors; hit rate 0.46% among 360,000; AID 651768; also: % is scaled to controls: 0 for no effect and ±100 for the full control effect; nearly all actives have a fitted effect of over 55% in size
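Kinetic fluorescence helicase assay: unwinding of a quenched forked DNA duplex (100 nM final) with 2 mM ATP final raises red fluorescence (525/598 nm). Compounds sat 15 min at room temperature with 20 nM WRN beforehand.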
Pol kappa inh: inhibitors of human DNA polymerase kappa. hit rate 0.53% among 400,000. Q9UBT6. Potency, µM (doses to about 107 µM), for the others: at the highest dose activity, negative = inhibition, hits mostly inhibitors. purified Pol kappa, fluorescent DNA synthesis assay, 10 min; also: % is scaled to controls: 0 for no effect and ±100 for the full control effect
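Here, compound and 10 nM enzyme are combined for 15 min at room temperature; adding 50 nM substrate (final) starts DNA synthesis, tracked by fluorescence at 0 and 10 min against buffer-only wells.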
Pol iota inh: DNA polymerase iota (human) inhibition; Q9UNA4; Pol iota fluorescent replication assay, 10 min; AID 588590; Potency, µM (top dose mostly 115 µM), for the others: top-dose activity, negative = inhibition, actives largely listed as inhibitors; hit rate 1% among 390,000
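Pol iota at 10 nM preincubated 15 min with compounds at room temperature; reaction started with fluorescent substrate, 50 nM final. Fluorescence read kinetically at 0 and 10 min; buffer-only wells as negative control.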
POLB inh: blocks human DNA polymerase beta activity. Pol beta primer extension/strand displacement, fluorescence kinetic. Potency, µM (top dose mostly 114 µM), inactives show top-dose activity change, negative = inhibition, usual class: inhibitors. hit rate 1.3% among 340,000. AID 485314; also: % is scaled to controls: 0 for no effect and ±100 for the full control effect
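Pol beta (10 nM) and compounds were preincubated 15 min at room temperature, then 50 nM substrate (final) started primer extension/strand displacement. Reads were taken at 0 and 10 min; concentration-response data were fitted to a four-parameter Hill equation.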
FEN1 inh-2: confirmation of human FEN1 inhibitors; shares compounds with FEN1 inh-1; FEN1 flap cleavage, TAMRA/BHQ2 fluorogenic DNA substrate; Potency, µM, actives largely listed as inhibitors; hit rate 79% among 880; also: nearly all actives have a fitted effect of over 60% in size
The depositor's hits bear a star; ? = inconclusive; · = not tested or not shown; [ ] = another dose, or the depositor's remark. Compounds with a hit are over-represented: about 2.4% of the library has one in this group of screens. Calls follow the shape of the dose curve; as a rule, active = well fitted curve in the direction sought with a large enough effect; inconclusive = small, poorly fitted or top-dose-only effect, or another doubt; inactive = no such curve, though single readings can be large; an effect the other way counts as inactive or inconclusive. Potency is read from the fitted curve at half-maximal effect.

SMILES | FEN1 inh-1 | Pol eta inh | WRN helicase inh | Pol kappa inh | Pol iota inh | POLB inh | FEN1 inh-2
Cc1cccc(NC(=O)CN2C(=O)S/C(=C\c3ccc(-c4cccc(C(=O)O)c4C)o3)C2=O)c1 | 40µM* | 35µM* | -10% | -17% | ? | 7% | 67*
N=c1ccn2c(n1)O[C@H]1[C@@H](O)[C@@H](CO)O[C@H]12 | · | -2%[57.1 µM] | · | · | -8%[58.9 µM] | -14%[57.1 µM] | ·
O=C(OCCc1ccccc1)c1cc(O)c(O)c(O)c1 | 40µM* | 5% | ? | 45µM* | ? | · | 38*
CCOC(=O)c1cnc2c(ccc3ccccc32)c1NCCCN(C)C | 50µM* | -20% | 5% | -25% | ? | ? | 38*
O=C(CN1CCOCC1)NNc1c2ccccc2nc2ccccc12 | -24% | -16% | 7% | -25% | 13% | -6% | ·
CCN1CCCC1CNC(=O)c1ccc2c(c1)NC(=O)/C(=C\c1ccc(OC)c(OC)c1)S2 (stereo unspecified) | ? | ? | ? | -13% | -11% | ? | 38*
O=C(/C=C/c1ccco1)NC(=S)Nc1cccc(-c2nc3ccccc3o2)c1 | -14% | 32µM* | 50µM* | 79µM* | ? | 28µM* | ?
S=c1[nH]nc(-c2cccc(Cl)c2)n1/N=C/c1ccco1 | -6% | ? | -22% | -22% | ? | ? | ·
N#Cc1nc(-c2ccccc2)cc(-c2ccccc2)n1 | 13% | · | · | -9% | -10% | · | ·
CCCN(CCC)CCCNC(=O)c1cc2c(-c3ccc(Cl)cc3)nn(C)c2s1 | ? | -7% | · | -10% | -1% | 20µM* | ?
Cc1csc2c1c(=O)n(O)c(=O)n2Cc1ccccc1 | · | · | · | · | · | · | 0.11*
CCCN1CNc2c(c(=O)[nH]c(=S)n2CCc2cccc(Cl)c2Cl)C1 | -19% | · | · | -22% | -24% | · | ·
O=C(Nc1ccccc1)c1cc(-n2cnnc2)ccc1Cl | -3% | -5% | 4% | -3% | 10% | 2% | ·
NN=C1c2cc(S(=O)(=O)NCCO)ccc2-c2ccc(S(=O)(=O)NCCO)cc21 | -4% | · | · | -14% | 3% | · | ·
O=C(Nc1ccc(Cl)cc1)C1CCN(c2nc3ccccc3nc2C(F)(F)F)CC1 | -2% | -18% | · | 0% | 0% | 2% | ·
COc1ccc(N2CCc3c(C)nc4c(OC)cc(OC)cc4c32)cc1 | 40µM* | -3% | 14%[11.6 µM] | -2% | 25% | 40µM* | 38*
CCOC(=O)C1=C(C)N=c2s/c(=C/c3ccccc3)c(=O)n2C1c1ccc(OC)c(OC)c1 (stereo unspecified) | -7% | -14% | 15% | -4% | 14% | 28% | ·
Cc1ccc2nc(SCC(=O)Nc3ccc4c(c3)OCCO4)nc(=O)n2c1 | -1% | -1% | -25% | -11% | 63% | · | ·
CC(=O)Nc1sc2c(c1-c1cc3ccccc3o1)CCNC2 | · | · | · | · | · | · | 34*
CC(=O)Nc1ccccc1NS(=O)(=O)c1ccccc1NO | -2% | · | · | 8% | -6% | · | ·
COc1cc(/C=N/NC(=O)c2cccc(C(=O)N/N=C/c3ccc(O)c(OC)c3)n2)ccc1O | ? | ? | ? | -28% | ? | ? | 1.3*
CCOc1ccc(N(CC)S(=O)(=O)N2CCCC(C(=O)NCCc3ccccc3OC)C2)cc1 (stereo unspecified) | -22% | -5% | · | -12% | -1% | 2% | ·
COC(=O)/C=C/c1cc(F)ccc1S(=O)(=O)Nc1ccccc1 | -17% | · | · | -32% | 27% | · | ·

Screens (PubChem)
